Reference: PubChem BioAssay (Tox21)
Results filed as inconclusive are left out. Activity calls are given as the source filed them. Unless noted, calls come from the whole dose curve; as a rule, active = well fitted curve in the direction sought with a large enough effect in the repeat runs; inconclusive = weak or mixed curves; inactive = no such curve, though single readings can be large; an effect the other way counts as inactive or inconclusive.

Experiments:
[1] = qHTS assay to identify small molecule agonists of the sonic hedgehog signaling (Shh) pathway (AID 1259368; calls by dose curve; note: series mostly up to about 92 µM; nearly all actives have a fitted effect of over 15% in size)
Procedure, shortened: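 NIH/3T3-derived 3T3Gli1-Luc cells carrying a stably integrated Gli1 response element–firefly luciferase reporter were plated, left 4 hr at 37 C, then given compounds in DMSO for 24 hr. Luminescence was read 30 min after adding luciferase reagent.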

[2] = qHTS assay to identify small molecule agonists of the androgen receptor (AR) signaling pathway in the presence of an antagonist - cell viability counter screen (AID 1259379); note: series mostly up to about 92 µM; nearly all actives have a fitted effect of over 25% in size
Procedure, shortened: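 MDA-kb2 human breast carcinoma cells (stable MMTV-luciferase, AR/GR responsive) were seeded 3,000 cells/well, pre-incubated 5 hr at 37C without CO2, then given 3.0uM nilutamide and compounds at 15 concentrations for 16 hr. Viability was read by CellTiter-Fluor fluorescence.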

[3] = qHTS assay to identify small molecule agonists of the estrogen receptor beta (ER-beta) signaling pathway - cell viability counter screen (AID 1259380); note: nearly all actives have a fitted effect of over 30% in size; note: potency is the fitted concentration of half-maximal effect
Procedure, shortened: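 ER-beta-UAS-bla HEK293T cells in medium with 2% charcoal-stripped FBS were preincubated 6 hr at 37C, dosed with compound in DMSO for 16 hr, then after the bla read, CellTiter-Glo was added for 30 min at room temperature; luminescence recorded.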

[4] = qHTS assay to identify small molecule antagonists of the estrogen receptor beta (ER-beta) signaling pathway - cell viability counter screen (AID 1259382); note: nearly all actives have a fitted effect of over 55% in size; note: potency is the fitted concentration of half-maximal effect
Procedure, shortened: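 ER-beta-UAS-bla HEK293T cells (2,000/well, 2% charcoal-stripped FBS) were pre-incubated 6 hr at 37C, then given compound plus 1nM final 17-beta-estradiol for 16 hr. Viability was read in the same wells by CellTiter-Glo luminescence after 30 min at room temperature.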

[5] = qHTS assay to identify small molecule agonists or antagonists of the thyroid stimulating hormone receptor (TSHR) signaling pathway - wild type cell line counter screen (AID 1259384; calls by dose curve)
Procedure, shortened: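 Counter screen in untransfected Hek293: compounds (15-point titration, triplicate) plus phosphodiesterase inhibitor Ro20-1724 added after 18 h plating; 30 min RT. Intracellular cAMP via competitive d2/cryptate immunoassay, 1 h incubation.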

[6] = target: Thyrotropin receptor (Homo sapiens) (UniProt P16473); assay: qHTS assay to identify small molecule antagonists of the thyroid stimulating hormone receptor (TSHR) signaling pathway (AID 1259385; calls by dose curve; note: nearly all actives have a fitted effect of over 20% in size)
Procedure, shortened: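 Antagonist mode: compound-treated TSHR-expressing HEK293 cells were stimulated with 1.5 ng/mL TSH (final) in presence of Ro20-1724 for 30 min at RT. HTRF cAMP detection after 1 h; each compound tested at 15 concentrations, triplicate.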

[7] = qHTS assay to identify small molecule agonists of the estrogen receptor alpha (ER-alpha) signaling pathway in the presence of an antagonist - cell viability counter screen (AID 1259386);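 note: series mostly up to about 92 µM; cells exposed to compounds for 22 h at 37 °C before the viability read; nearly all actives have a fitted effect of over 30% in size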
Procedure, shortened: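 VM7Luc4E2 cells (endogenous full-length ER-alpha, 4×ERE-luciferase) were held 5 days in phenol red-free medium with 10% charcoal-stripped FBS, plated, then given 10.0nM ICI-182,780 and compounds at 15 concentrations for 22hr at 37C; viability read by CellTiter-Fluor fluorescence.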

[8] = target: Progesterone receptor (Homo sapiens) (UniProt P06401); assay: qHTS assay to identify small molecule agonists of the progesterone receptor (PR) signaling pathway (AID 1346784; calls by dose curve; note: nearly all actives have a fitted effect of over 30% in size)
Procedure, shortened: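 PR-UAS-bla HEK 293T cells (beta-lactamase reporter under UAS) in 2% charcoal-stripped FBS, dosed with 23 nL compound after 6 hr, incubated 16hr at 37C. LiveBLAzer B/G FRET substrate added, fluorescence read after 2 hours.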

[9] = qHTS assay to identify small molecule antagonists of the progesterone receptor (PR) signaling pathway - cell viability counter screen (AID 1346798); note: series mostly up to about 92 µM; nearly all actives have a fitted effect of over 50% in size
Procedure, shortened: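 PR-UAS-bla HEK293T cells, 3,000/well in 2% charcoal-stripped FBS medium, dosed with compounds plus R5020 agonist and incubated 16 h at 37C. Viability then measured in the same wells by CellTiter-Glo luminescence after 30 min at RT.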

[10] = qHTS assay to identify small molecule antagonists of the TGF-beta/Smad signaling pathway - cell viability counter screen (AID 1346824); note: nearly all actives have a fitted effect of over 50% in size
Procedure, shortened: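 Cytotoxicity counter-screen run in the same wells as the beta-lactamase Smad reporter read: CellTiter-Glo luminescence after 30 min at room temperature. HEK 293T SBE-bla cells had 5 hr compound exposure at 37 C with TGF-beta1 (0.25 ng/mL stock).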

[11] = qHTS assay to identify small molecule agonists of the TGF-beta/Smad signaling pathway - cell viability counter screen (AID 1346829); note: top concentration of the series differs between compounds; nearly all actives have a fitted effect of over 45% in size
Procedure, shortened: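 In parallel with the Smad reporter read, viability of HEK 293T cells stably carrying SBE-bla is quantified by ATP luminescence following 5 hr compound treatment.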

[12] = qHTS assay to identify small molecule agonists of the TGF-beta/Smad signaling pathway (AID 1346859; active = well fitted activation curve with a large enough effect in the signal ratio in the repeat runs, not every such curve was filed as active; the % refers to the signal ratio; note: series mostly up to about 77 µM)
Procedure, shortened: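 SBE-bla HEK293T cells plated overnight, then compound exposure for 5 h at 37 C. Beta-lactamase reporter read with LiveBLAzer B/G FRET substrate after 2 h at room temperature, fluorescence at 405 nm excitation, 460/530 nm emission.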

[13] = target: Thyrotropin-releasing hormone receptor (Homo sapiens) (UniProt P34981); assay: qHTS assay to identify small molecule antagonists of the thyrotropin-releasing hormone receptor (TRHR) signaling pathway (AID 1346877; active = well fitted inhibition curve with a large enough effect in the repeat runs, not every such curve was filed as active; note: series mostly up to about 51 µM)
Procedure, shortened: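 TRHR-expressing HEK293 cells were seeded, cultured 18 h at 37 °C, then loaded with calcium dye for 2 h. Compounds were pre-incubated 5 min at room temperature before 1 nM TRH (final) was added, and kinetic fluorescence was recorded for 3 min.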

[14] = target: Estrogen receptor (Homo sapiens) (UniProt P03372); assay: qHTS assay to identify small molecule agonists of the estrogen receptor alpha (ER-alpha) signaling pathway in the presence of an antagonist (AID 1259383; calls by dose curve; note: nearly all actives have a fitted effect of over 15% in size; note: potency is the fitted concentration of half-maximal effect; for activation: top concentration of the series differs between compounds)
Procedure, shortened: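 VM7Luc4E2 cells (endogenous full-length ER-alpha, 4×ERE-luciferase) were precultured 5 days in phenol red-free medium with 10% charcoal-stripped FBS, given 10.0nM ICI-182,780 (final), then treated with compounds at 15 concentrations for 22hr at 37C; luminescence read with ONE-Glo.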

[15] = target: Progesterone receptor (Homo sapiens) (UniProt P06401); assay: qHTS assay to identify small molecule antagonists of the progesterone receptor (PR) signaling pathway (AID 1346795; active = well fitted inhibition curve with a large enough effect in the signal ratio in the repeat runs, not every such curve was filed as active; the % refers to the signal ratio; note: potency is the fitted concentration of half-maximal effect)
Procedure, shortened: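 PR-UAS-bla HEK293T cells with beta-lactamase reporter under UAS control, in 2% charcoal-stripped FBS, treated with compounds plus 1 nM promegestone (R5020, final) for 16 hr at 37C. Read-out: FRET beta-lactamase substrate fluorescence after 2 hr at room temperature.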

[16] = qHTS assay to identify small molecule agonists of the progesterone receptor (PR) signaling pathway - cell viability counter screen (AID 1346799; calls by dose curve; note: nearly all actives have a fitted effect of over 45% in size)
Procedure, shortened: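 Counter screen in the PR-UAS-bla HEK293T wells (2% charcoal-stripped FBS, 16 h compound exposure at 37 C) after the bla read. CellTiter-Glo added, 30 min at room temperature, luminescence read as cell viability.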

[17] = target: Estrogen receptor beta (Homo sapiens) (UniProt Q92731); assay: qHTS assay to identify small molecule agonists of the estrogen receptor beta (ER-beta) signaling pathway (AID 1259377; active = well fitted activation curve with a large enough effect in the signal ratio in the repeat runs, not every such curve was filed as active; the % refers to the signal ratio; note: potency is the fitted concentration of half-maximal effect)
Procedure, shortened: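 ER-beta-UAS-bla HEK293T cells in medium with 2% charcoal-stripped FBS were exposed to compounds for 16 h at 37C. Beta-lactamase reporter activity was read as fluorescence after 2 h with LiveBLAzer B/G FRET substrate at room temperature.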

[18] = target: Androgen receptor (Homo sapiens) (UniProt P10275); assay: qHTS assay to identify small molecule agonists of the androgen receptor (AR) signaling pathway in the presence of an antagonist (AID 1259381; calls by dose curve; note: nearly all actives have a fitted effect of over 15% in size)
Procedure, shortened: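 MDA-kb2 human breast carcinoma cells carrying an MMTV-luciferase reporter (AR- and GR-responsive) were treated with compounds at 15 concentrations plus 3.0uM final nilutamide for 16hr at 37C without CO2; luminescence was read after ONE-Glo addition.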

[19] = qHTS assay to identify small molecule antagonists of the sonic hedgehog signaling (Shh) pathway (AID 1259369; calls by dose curve; note: nearly all actives have a fitted effect of over 45% in size; note: potency is the fitted concentration of half-maximal effect)
Procedure, shortened: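 NIH/3T3-derived 3T3Gli1-Luc cells with stably integrated Gli1-Luc reporter were preincubated 4hr at 37 C, then given compounds in DMSO plus Shh conditioned medium and incubated 24hr. Firefly luciferase luminescence read after 30min reagent at room temperature.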

[20] = target: Estrogen receptor beta (Homo sapiens) (UniProt Q92731); assay: qHTS assay to identify small molecule antagonists of the estrogen receptor beta (ER-beta) signaling pathway (AID 1259378; active = well fitted inhibition curve with a large enough effect in the signal ratio in the repeat runs, not every such curve was filed as active; the % refers to the signal ratio)
Procedure, shortened: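 Antagonist mode: compounds added to beta-lactamase reporter HEK293T ER-beta-UAS cells stimulated with E2 (1nM final), 16 hr at 37C. LiveBLAzer B/G FRET substrate, 2 hours room temperature, fluorescence read-out.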

Measured: Potency

Estrogen receptor beta (Homo sapiens), sequence (Q92731 whole entry, looked up): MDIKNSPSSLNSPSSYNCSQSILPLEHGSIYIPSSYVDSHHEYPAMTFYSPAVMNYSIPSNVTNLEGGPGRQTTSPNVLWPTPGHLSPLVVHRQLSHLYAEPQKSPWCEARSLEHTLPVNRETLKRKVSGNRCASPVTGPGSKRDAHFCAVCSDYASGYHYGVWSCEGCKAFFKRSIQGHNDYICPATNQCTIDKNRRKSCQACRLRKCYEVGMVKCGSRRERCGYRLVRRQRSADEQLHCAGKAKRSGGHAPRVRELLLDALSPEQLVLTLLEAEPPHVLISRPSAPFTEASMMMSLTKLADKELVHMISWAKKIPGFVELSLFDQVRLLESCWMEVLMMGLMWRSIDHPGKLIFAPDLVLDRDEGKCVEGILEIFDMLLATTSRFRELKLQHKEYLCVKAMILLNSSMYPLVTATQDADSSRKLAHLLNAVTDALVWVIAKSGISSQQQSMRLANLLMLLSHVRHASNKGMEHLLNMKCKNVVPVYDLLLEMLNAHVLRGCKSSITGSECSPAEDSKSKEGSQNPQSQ
Progesterone receptor (Homo sapiens), sequence (P06401 whole entry, looked up): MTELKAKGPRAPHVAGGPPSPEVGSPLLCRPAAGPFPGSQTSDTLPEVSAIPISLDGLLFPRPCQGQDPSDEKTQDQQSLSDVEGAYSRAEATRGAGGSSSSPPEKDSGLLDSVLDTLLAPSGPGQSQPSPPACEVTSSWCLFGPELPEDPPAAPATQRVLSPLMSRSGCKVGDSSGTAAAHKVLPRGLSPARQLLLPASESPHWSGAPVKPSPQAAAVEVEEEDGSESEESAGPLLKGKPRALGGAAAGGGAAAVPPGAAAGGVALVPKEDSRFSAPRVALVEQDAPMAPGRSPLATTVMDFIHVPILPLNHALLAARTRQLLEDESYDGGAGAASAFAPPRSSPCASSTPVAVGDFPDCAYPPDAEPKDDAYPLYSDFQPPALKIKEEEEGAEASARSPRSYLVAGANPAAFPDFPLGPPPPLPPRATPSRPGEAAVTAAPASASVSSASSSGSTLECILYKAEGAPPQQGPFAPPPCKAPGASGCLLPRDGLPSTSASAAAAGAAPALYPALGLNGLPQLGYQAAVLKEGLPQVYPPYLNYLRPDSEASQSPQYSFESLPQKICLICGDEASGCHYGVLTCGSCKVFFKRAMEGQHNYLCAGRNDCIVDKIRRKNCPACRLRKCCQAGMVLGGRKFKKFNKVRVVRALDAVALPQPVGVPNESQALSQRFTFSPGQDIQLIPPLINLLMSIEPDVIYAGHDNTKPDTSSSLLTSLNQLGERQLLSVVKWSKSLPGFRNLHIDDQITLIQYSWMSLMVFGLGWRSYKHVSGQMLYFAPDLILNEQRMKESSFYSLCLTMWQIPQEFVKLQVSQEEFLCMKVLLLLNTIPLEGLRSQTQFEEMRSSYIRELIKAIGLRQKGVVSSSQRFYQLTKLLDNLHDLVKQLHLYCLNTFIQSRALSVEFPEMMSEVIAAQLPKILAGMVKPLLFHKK
Thyrotropin receptor (Homo sapiens), sequence (P16473 whole entry, looked up): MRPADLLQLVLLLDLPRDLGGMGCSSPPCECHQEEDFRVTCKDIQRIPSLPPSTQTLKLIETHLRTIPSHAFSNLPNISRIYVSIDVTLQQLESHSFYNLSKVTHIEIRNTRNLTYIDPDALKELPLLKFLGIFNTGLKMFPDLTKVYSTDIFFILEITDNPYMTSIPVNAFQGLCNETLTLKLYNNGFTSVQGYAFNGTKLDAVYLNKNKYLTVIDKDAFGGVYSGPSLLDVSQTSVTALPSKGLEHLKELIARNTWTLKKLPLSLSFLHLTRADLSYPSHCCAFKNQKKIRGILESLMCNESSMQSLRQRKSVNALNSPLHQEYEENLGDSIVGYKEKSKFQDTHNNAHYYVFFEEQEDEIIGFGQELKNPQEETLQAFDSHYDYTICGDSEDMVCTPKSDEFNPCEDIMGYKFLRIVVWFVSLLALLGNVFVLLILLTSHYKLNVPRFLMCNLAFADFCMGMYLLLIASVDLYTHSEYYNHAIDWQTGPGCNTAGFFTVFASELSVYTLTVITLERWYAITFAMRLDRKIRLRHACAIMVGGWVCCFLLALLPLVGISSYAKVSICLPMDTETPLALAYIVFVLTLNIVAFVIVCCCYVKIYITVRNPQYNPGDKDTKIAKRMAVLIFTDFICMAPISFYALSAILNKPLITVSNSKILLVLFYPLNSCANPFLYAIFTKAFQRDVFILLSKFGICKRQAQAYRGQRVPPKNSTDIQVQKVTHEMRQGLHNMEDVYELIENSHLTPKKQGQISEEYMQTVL
Thyrotropin-releasing hormone receptor (Homo sapiens), sequence (P34981 whole entry, looked up): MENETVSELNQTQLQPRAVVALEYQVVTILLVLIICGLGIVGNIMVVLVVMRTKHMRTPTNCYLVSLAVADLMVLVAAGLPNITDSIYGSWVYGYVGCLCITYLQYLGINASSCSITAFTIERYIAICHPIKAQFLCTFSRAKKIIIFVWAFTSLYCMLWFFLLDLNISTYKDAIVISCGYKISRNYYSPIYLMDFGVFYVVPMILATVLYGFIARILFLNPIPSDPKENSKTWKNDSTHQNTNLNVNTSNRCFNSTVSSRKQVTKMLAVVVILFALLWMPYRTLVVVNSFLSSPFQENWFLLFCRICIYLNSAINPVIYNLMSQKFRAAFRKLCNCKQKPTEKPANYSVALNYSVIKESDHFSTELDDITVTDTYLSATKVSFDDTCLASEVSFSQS
Estrogen receptor (Homo sapiens), sequence (P03372 whole entry, looked up): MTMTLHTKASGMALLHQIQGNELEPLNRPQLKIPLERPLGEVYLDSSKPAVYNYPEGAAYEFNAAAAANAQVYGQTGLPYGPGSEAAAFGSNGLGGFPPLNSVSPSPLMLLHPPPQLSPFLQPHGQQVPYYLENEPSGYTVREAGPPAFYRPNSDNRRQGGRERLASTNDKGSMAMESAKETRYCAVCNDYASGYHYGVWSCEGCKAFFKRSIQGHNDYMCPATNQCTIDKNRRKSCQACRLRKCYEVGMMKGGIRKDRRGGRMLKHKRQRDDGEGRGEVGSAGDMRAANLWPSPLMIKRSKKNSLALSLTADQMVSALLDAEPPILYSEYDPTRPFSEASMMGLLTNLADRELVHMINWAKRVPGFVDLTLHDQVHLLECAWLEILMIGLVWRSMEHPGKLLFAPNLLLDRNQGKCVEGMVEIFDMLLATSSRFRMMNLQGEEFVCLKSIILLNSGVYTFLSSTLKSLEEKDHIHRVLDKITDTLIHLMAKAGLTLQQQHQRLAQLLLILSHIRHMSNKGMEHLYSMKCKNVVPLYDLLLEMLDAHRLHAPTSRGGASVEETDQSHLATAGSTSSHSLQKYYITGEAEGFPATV
Androgen receptor (Homo sapiens), sequence (P10275 whole entry, looked up): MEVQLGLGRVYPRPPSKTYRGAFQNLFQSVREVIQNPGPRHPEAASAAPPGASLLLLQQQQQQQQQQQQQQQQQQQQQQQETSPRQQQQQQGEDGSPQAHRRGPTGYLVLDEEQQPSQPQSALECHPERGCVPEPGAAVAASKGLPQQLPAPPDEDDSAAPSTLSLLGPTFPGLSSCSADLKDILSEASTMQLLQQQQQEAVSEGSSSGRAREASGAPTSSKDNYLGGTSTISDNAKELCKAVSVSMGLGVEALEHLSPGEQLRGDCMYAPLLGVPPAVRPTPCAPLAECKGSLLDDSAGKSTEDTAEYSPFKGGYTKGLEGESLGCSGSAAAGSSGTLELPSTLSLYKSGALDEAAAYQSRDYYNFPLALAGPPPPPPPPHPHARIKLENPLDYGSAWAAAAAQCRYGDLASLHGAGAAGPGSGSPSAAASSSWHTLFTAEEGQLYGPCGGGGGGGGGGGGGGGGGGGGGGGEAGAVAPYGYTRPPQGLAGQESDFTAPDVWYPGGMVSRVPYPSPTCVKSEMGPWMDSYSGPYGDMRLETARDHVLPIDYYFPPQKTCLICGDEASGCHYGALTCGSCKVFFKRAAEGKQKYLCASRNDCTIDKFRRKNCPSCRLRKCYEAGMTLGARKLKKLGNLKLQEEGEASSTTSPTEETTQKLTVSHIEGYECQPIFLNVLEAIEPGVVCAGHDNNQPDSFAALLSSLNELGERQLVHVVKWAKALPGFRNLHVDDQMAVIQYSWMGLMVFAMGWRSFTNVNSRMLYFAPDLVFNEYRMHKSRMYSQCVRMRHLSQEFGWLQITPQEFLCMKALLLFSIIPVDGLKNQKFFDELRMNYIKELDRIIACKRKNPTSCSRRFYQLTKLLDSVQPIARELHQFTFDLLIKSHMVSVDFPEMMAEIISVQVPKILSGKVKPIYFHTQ

O=C(CCCCCCC(=O)Nc1ccccc1)NO
active: [3] 2.66 µM | [4] 1.19 µM
not listed: [14] | [15] | [16] | [17] | [18] | [19] | [20]
inactive: all other assays above

CCC1(C)CC(=O)NC1=O (centres undefined)
not listed: [5] | [6] | [7] | [17] | [18] | [19] | [20]
inactive: all other assays above

CC1=CC(=O)CC(C)(C)C1(O)/C=C/C(C)=C\C(=O)O (centres undefined)
not listed: [14] | [15] | [17] | [18] | [19] | [20]
inactive: all other assays above

COc1cc2c(cc1OC)-c1cc(=Nc3c(C)cc(C)cc3C)n(C)c(=O)n1CC2
active: [15] 26.6 µM
not listed: [8] | [9] | [14] | [16] | [17] | [18] | [19] | [20]
inactive: all other assays above

O=C(CCCN1CCN(c2ccc(F)cc2)CC1)NC1c2ccccc2CSc2ccccc21 (centres undefined)
not listed: [3] | [4] | [6] | [9] | [15] | [18] | [19] | [20]
inactive: all other assays above

N#C/C(=C1/SC[C@@H](c2ccc(Cl)cc2Cl)S1)n1ccnc1
inactive: [1] | [17] | [3] | [4] | [5] | [7] | [8] | [10] | [11] | [13]

O=C(c1ccc(O)cc1)c1ccc(Cl)cc1
inactive: [1] | [3] | [4] | [9] | [10] | [11] | [13]

CCCCCCCC/C=C\CCCCCCCC(=O)OC(CO)CO
inactive: [1] | [17] | [7] | [8] | [15] | [9] | [10] | [11] | [12] | [13]

C=CCOC(=O)/C=C\C(=O)OCC=C
not listed: [8] | [14] | [17] | [19] | [20]
inactive: all other assays above

CCOC(=O)OCC
not listed: [1] | [7] | [14] | [18]
inactive: all other assays above

CC(Cl)C(Cl)Cl (centres undefined)
not listed: [1] | [9] | [15] | [16] | [18] | [20]
inactive: all other assays above

CC1=CC(O)CC(C)(C)C1 (centres undefined)
not listed: [1] | [8] | [13] | [15] | [17] | [18] | [20]
inactive: all other assays above

NCC1CCCC(CN)C1 (centres undefined)
not listed: [1] | [5] | [6] | [14] | [18] | [19]
inactive: all other assays above

CC(C)=CC=O
not listed: [1] | [5] | [6] | [8] | [15] | [18] | [19]
inactive: all other assays above

CC1=C(/C=C/C(C)=C\C=C\C(C)=C\C(=O)O)C(C)(C)CCC1
inactive: [19] | [9] | [10] | [11] | [13]

O=S1OCCO1
not listed: [1] | [18]
inactive: all other assays above

CC(C)(C)C(=O)O
not listed: [1] | [8] | [9] | [14] | [16] | [18] | [19] | [20]
inactive: all other assays above

C/C=C/C=C/CCCCCCCO
inactive: [2] | [4] | [14] | [5] | [6] | [8] | [10] | [11] | [12] | [13]

C=CC(C)(C)CC(=O)OC
inactive: [4] | [5] | [6] | [7] | [9] | [10] | [11] | [12] | [13]
active: [19] 27.4 µM | [3] 5.46 µM

CCCCC(CC)C(=O)OCCOCCOCCOCCOC(=O)C(CC)CCCC (centres undefined)
not listed: [1] | [3] | [6] | [8] | [11] | [18]
inactive: all other assays above

Nc1ccc(C(=O)OCCCOC(=O)c2ccc(N)cc2)cc1
active: [3] 17.2 µM
inactive: [2] | [14] | [7] | [8] | [10] | [11] | [12]

NC(=O)Nc1ccc(Cl)cc1
not listed: [1] | [8] | [13] | [14] | [16] | [18] | [20]
inactive: all other assays above

CCC(=O)Oc1ccc(/C(CC)=C(\CC)c2ccc(OC(=O)CC)cc2)cc1
active: [19] 24.3 µM | [17] 0.0017 µM | [14] 0.0054 µM | [15] 12.2 µM
inactive: [2] | [4] | [5] | [6] | [7] | [10] | [11] | [12] | [13]

Oc1ccc(Nc2ccccc2)cc1
active: [15] 27.3 µM
inactive: [19] | [2] | [14] | [5] | [7] | [9] | [10] | [11] | [12] | [13]

Nc1nccs1
not listed: [1] | [5] | [6] | [13] | [14] | [18] | [19]
inactive: all other assays above
